# Screening results deposited in PubChem by several laboratories.
# Most compounds without a hit are left out; they make up all but 0.99% or so of the library.
# Cardiac RTF inh = cardiac RTF calcium desensitization. IANBD-labeled cardiac RTF, Ca2+ fluorescence. hit rate 0.12% among 340,000. inhibition, % at 7.15 µM. P19429+P45379;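 active means inhibition above the mean inhibition of all tested compounds plus 3 SD, cut at about 17% in these data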;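 further: assay run at fixed EC70 calcium of 1.6 mM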
# Keap1 Nrf2 FP = inhibitors of human Keap1-Nrf2 protein-protein interaction; hit rate 0.15% among 340,000; Keap1 Kelch-Nrf2 peptide fluorescence polarization, 1536-well; AID 504523; inhibition, % at 9.4 µM; in the data active means inhibition above about 12%;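 further: human Keap1 Kelch domain with fluorescein labeled Nrf2 9mer peptide probe; 0% = neutral control wells and 100% = peptide positive control; higher means more block of Keap1 binding to Nrf2 peptide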
# Target sequence (Q14145 whole entry, looked up, the tested form may be a part): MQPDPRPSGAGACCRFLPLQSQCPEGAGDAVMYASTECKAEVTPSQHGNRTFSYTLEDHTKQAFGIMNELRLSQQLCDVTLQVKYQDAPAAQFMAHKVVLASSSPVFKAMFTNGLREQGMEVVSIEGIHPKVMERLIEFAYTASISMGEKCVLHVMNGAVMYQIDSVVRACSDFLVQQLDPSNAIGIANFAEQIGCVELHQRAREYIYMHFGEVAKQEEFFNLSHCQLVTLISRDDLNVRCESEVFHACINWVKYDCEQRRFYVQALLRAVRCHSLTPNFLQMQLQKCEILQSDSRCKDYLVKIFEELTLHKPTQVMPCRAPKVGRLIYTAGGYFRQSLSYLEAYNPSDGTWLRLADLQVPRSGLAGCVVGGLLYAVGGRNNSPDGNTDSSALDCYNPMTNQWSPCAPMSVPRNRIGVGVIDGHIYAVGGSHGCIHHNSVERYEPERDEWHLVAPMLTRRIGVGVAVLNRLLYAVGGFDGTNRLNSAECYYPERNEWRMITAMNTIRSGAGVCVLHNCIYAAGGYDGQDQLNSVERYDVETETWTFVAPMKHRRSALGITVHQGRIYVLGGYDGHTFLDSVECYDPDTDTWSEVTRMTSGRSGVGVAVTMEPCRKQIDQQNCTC
# LANA DNA inh = KSHV C-LANA DNA binding inhibition | hit rate 0.078% among 340,000 | inhibition, % at 9 µM | MBP-C-LANA/FAM-LBS DNA binding, fluorescence polarization;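 active means highest replicate inhibition at or above 60% at 9 µM, even if other replicates fall short; inactive means all replicates below 60% inhibition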;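 further: 0% = neutral control wells and 100% = 4 µM acridine orange control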
# LANA-H2A inh = blocks KSHV LANA binding to histone H2A/H2B; hit rate 0.6% among 320,000; cell-free LANA-H2A/H2B peptide, fluorescence polarization; inhibition, % (concentration not given with the values); Q9QR71; in the data active means inhibition mostly above about 10%, no sharp cut-off; inactive means mostly below about 6.7%
# RTF Ca sens act = cardiac RTF calcium sensitization; AID 493008; IANBD-labeled TnC RTF fluorescence at EC20 calcium; 0% EC20 calcium, 100% full calcium; P19429+P45379; hit rate 0.24% among 340,000; activation, % at 7.2 µM;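 active means activation above the mean over all tested compounds plus 3 SD, cut at about 30% in these data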;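 further: rise in fluorescence read as greater calcium sensitivity of cardiac thin filaments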
# Keap1 Kelch bind = binds and thermally shifts human Keap1 Kelch domain; max delta Tm, degrees C; shares compounds with Keap1 Nrf2 FP; Keap1 Kelch thermal shift, delta Tm; hits give high values; AID 651823; hit rate 8% among 400; in the data active means max delta Tm above about 0.48 degrees C
# Sypro dye melt = dye artifact in Keap1 thermal shift counter-screen; shares compounds with Keap1 Nrf2 FP; Sypro Orange dye-only thermal melt, no protein, delta Tm; top dose 26 µM; delta Tm, degrees C (no concentration beside the values); 140 tested, under 10 active; AID 651858;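 active means at highest dose tested, delta Tm positive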
# Numbers without * were called inactive; i = inactive; . = no result shown.
SMILES,Cardiac RTF inh,Keap1 Nrf2 FP,LANA DNA inh,LANA-H2A inh,RTF Ca sens act,Keap1 Kelch bind,others
CCOC(=O)c1c(NC(=O)C2COc3ccccc3O2)sc2c1CCN(Cc1ccccc1)C2 (stereo unspecified),8,0,0,-1,0,.,
O=C(CSC1=NNC(c2ccccn2)S1)Nc1cccc(Cl)c1 (stereo unspecified),.,19*,12,4,.,-0.17,
O=C1C=CC(=O)c2c(O)c(N3CCN(CCOCCO)CC3)c(Br)c(O)c21,5,25*,10,.,-1,0.08,
CCC(=O)/C=C1/Sc2ccccc2N1CC,-3,2,3,-6,-1,.,
Cc1ccccc1NC(=O)c1sc(NC(=O)C2CC2)nc1C,-2,28*,12,-2,2,0.01,
O=c1[nH]c(/C=C/c2cccc3ccccc23)nc2ccccc12,-13,17*,35,-2,-1,-0.02,Sypro dye melt=-22
CCCCCSc1nnc2c(n1)OC(C)N(C(C)=O)c1ccccc1-2 (stereo unspecified),-6,13*,0,-3,4,-0.03,
CCOC(=O)C1=C(C)NC(C)=C(C(=O)OCC)C1c1ccc([N+](=O)[O-])s1,.,39*,20,2,.,-0.11,
NS(=O)(=O)c1ccc(N=Nc2c[nH]c(=O)c(O)c2)cc1,-37,34*,68*,2,58*,0.54*,Sypro dye melt=-26
CCS(=O)(=O)c1nnnn1-c1ccccc1S(C)(=O)=O,-3,-3,3,-4,-1,.,
COc1ccc(NS(=O)(=O)c2ccc(F)c(Cl)c2)cn1,-14,21*,32,5,8,-0.07,
Cc1ccc(S(=O)(=O)Nc2ccc(C(OC(=O)c3ccccc3[N+](=O)[O-])(C(F)(F)F)C(F)(F)F)cc2)cc1,-17,-1,0,1,-13,.,
COc1ccc(NC(=O)Cc2ccsc2)cc1S(=O)(=O)N1CCOCC1,-13,46*,27,-6,9,-0.13,
CC1=CC(=C2N=C(c3ccccc3)OC2=O)C=C(C)O1,-6,17*,1,8,2,-0.13,
O=C(NNC(=O)c1ccc(Br)o1)c1csc(N2CCOCC2)n1,-11,46*,27,1,7,-0.12,Sypro dye melt=-24
O=c1[nH]c2c(s1)C=Nc1ccccc1N2,-100,38*,54,38*,78*,-0.04,Sypro dye melt=-20
Cc1cc2nc3c(=O)[nH]c(=O)[nH]c3nc2c([N+](=O)[O-])c1N,-133,89*,109*,.,140*,0.18,Sypro dye melt=-27
CCOC(=O)CN1C(=O)N[C@@H](CCc2ccccc2)[C@H](C(=O)OC)[C@H]1C,-2,-2,0,0,-2,.,
CCOC(=O)c1nnsc1NC(=O)Nc1ccc(OC)cc1,-7,-5,0,-6,2,.,
CCn1nc(-c2ccccc2)c2nc3ccccc3nc21,-90,42*,74,7,50*,-0.07,Sypro dye melt=-28
CC[C@]12c3[nH]c4ccc(Cl)cc4c3CCN1C(=O)[C@@H](CC(=O)NCCc1ccccn1)C[C@@H]2C(=O)N1CCN(C(=O)C2CC2)CC1,-5,-8,-3,.,5,.,
COCCCn1c(=NC(=O)c2ccccc2)c(C#N)cc2c(=O)n3cccc(C)c3nc21,-19,14*,5,27*,11,0.04,
COc1ccc(C(C)=NNc2ccc([N+](=O)[O-])cc2S(=O)(=O)Nc2ccccc2C(=O)O)c(OC)c1,-3,32*,14,-6,-1,3.3*,Sypro dye melt=-21
CC1CCCCN1C(C(=O)O)c1ccccc1 (stereo unspecified),0,0,1,3,3,.,
O=C1C=CC(=O)c2c(O)c(N3CCN(CCO)CC3)c(Cl)c(O)c21,1,39*,4,.,-6,-0.07,Sypro dye melt=-22
SMILES,Cardiac RTF inh,Keap1 Nrf2 FP,LANA DNA inh,LANA-H2A inh,RTF Ca sens act,Keap1 Kelch bind,others
O=C(c1ccco1)N1N=C(c2cccs2)CC1c1ccco1 (stereo unspecified),0,1,1,-1,0,.,
CNC(=S)N/N=C1\C(=O)c2cccc3cccc1c23,12,-5,1,2,3,.,
COc1cc([N+](=O)[O-])ccc1-c1ccc(/C=C2\C(=O)ON=C2c2ccccc2)o1,6,-3,-2,.,-3,.,
N#C/C(=C/c1ccccc1)C(=O)NCc1ccccc1,-3,-6,1,6,4,.,
CN(C)CCCN1c2ccccc2Sc2ccc3ccccc3c21,2,-1,3,.,-3,.,
Cc1n[nH]c(C)c1N1C(=O)c2cccc3c(N4CCCCCC4)ccc(c23)C1=O,-391,16*,42,65*,317*,-0.13,
Cc1ccc2c(c1)N(S(=O)(=O)c1ccc3c(c1)NC(=O)CC(=O)N3)CCO2,-2,-6,-2,.,9,.,
COC(=O)C1=CO[C@@H](C)[C@H]2CN3CCc4c([nH]c5ccccc45)[C@@H]3C[C@H]12,12,-2,2,-3,-1,.,
c1ccc(-c2cn3nc4c(nc3n2)CCCC4)cc1,-27,22*,41,6,31*,-0.13,Sypro dye melt=-30
Cc1ccc(C2=N/C(=C\N3CCCCC3)C(=O)O2)cc1,-4,3,0,-3,1,.,
Cc1ccccc1NC(=O)COC(=O)C1CC2CCCC(C1)C2=O (stereo unspecified),-9,5,0,2,0,.,
O=C1CC(c2ccccc2)CC(O)=C1C=Nc1ccc(Cl)cc1 (stereo unspecified),-10,3,0,-3,-2,.,
O=C(NCCCn1ccnc1)c1cc(C(=O)C2CCCCC2)c[nH]1,-6,-5,2,-336,-2,.,
CCC(C)(C)n1nnnc1C(c1cc2ccc(OC)cc2[nH]c1=O)N1CCc2ccccc2C1 (stereo unspecified),-1,9.6*,35,-21,-1,-0.13,Sypro dye melt=-24
COc1cccc(OCCn2cc(C(C)=O)c3ccccc32)c1,-5,3,-1,-1,2,.,
CCOCCCNC(=O)C(NC(=O)c1ccccc1O)c1ccc(C)cc1 (stereo unspecified),0,-4,0,1,-8,.,
COC(=O)C1=COC(C)C2CN3CCc4c([nH]c5ccccc45)C3CC12 (stereo unspecified),-33,15*,45,21,35*,0.01,
O=C1NC(c2cc(Cl)cc([N+](=O)[O-])c2O)Nc2ccccc21 (stereo unspecified),-16,49*,1,-2,1,0.25,
Cc1ccc(S(=O)(=O)n2nc(C)c(C#N)c2N)cc1,6,-2,-2,-2,-5,.,
Nc1cc(=O)[nH]c(SCC(=O)Nc2ccc(S(=O)(=O)N3CCCCC3)cc2)n1,-5,-1,1,-1,-3,.,
O=C1c2ccccc2C(=O)N1CCCCSc1nc2ccccc2o1,1,0,-1,0,0,.,
